Results as given in publication PMC7862700, “An all-to-all approach to the identification of sequence-specific readers for epigenetic DNA modifications on cytosine”.

Experiments:
Assay in all cases: DAPPL (digital affinity profiling via proximity ligation, sequencing); 10 mM Tris-HCl pH 7.5, 50 mM NaCl, 1 mM DTT, 4% glycerol, room temperature, 30 min; GST-TFs on glutathione beads, 16-mer random dsDNA library, 0.1% formaldehyde crosslink after washing; high values mean tight binding
FLI1 = biological target: T1, FLI1 (Homo sapiens, UniProt Q01543 1-452); details: protein: recombinant; tags: N-terminal GST; dsDNA, one strand shown
T1 sequence: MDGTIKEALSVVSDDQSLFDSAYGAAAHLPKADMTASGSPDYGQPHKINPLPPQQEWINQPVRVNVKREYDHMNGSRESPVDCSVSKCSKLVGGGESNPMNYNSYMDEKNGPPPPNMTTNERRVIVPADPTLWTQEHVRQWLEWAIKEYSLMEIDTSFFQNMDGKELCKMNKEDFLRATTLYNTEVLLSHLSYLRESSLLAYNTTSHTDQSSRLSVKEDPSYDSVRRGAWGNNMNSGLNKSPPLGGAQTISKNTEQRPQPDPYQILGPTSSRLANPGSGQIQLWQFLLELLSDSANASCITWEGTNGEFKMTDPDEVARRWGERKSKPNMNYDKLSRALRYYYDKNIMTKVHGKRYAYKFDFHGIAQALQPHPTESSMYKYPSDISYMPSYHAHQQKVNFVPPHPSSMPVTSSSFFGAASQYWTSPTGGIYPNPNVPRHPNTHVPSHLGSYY
How it was run: (§1)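 GST fusions of human transcription factors were expressed in yeast and captured with glutathione beads. Once given DNA barcodes and pooled alongside a tag-only sample, they were incubated for 30 min at room temperature with 200 nmole of a random double-stranded 16-mer DNA library in Tris/NaCl/DTT/glycerol buffer, then washed, crosslinked (0.1% formaldehyde), proximity-ligated, PCR-amplified and sequenced on an Illumina NextSeq500. The binding signal of each hexamer is its read frequency for a factor divided by its frequency for the tag-only sample.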

ELK1 = biological target: T2, ELK1 (Homo sapiens, UniProt P19419 1-428); details: protein: recombinant; tags: N-terminal GST; dsDNA, one strand shown
T2 sequence: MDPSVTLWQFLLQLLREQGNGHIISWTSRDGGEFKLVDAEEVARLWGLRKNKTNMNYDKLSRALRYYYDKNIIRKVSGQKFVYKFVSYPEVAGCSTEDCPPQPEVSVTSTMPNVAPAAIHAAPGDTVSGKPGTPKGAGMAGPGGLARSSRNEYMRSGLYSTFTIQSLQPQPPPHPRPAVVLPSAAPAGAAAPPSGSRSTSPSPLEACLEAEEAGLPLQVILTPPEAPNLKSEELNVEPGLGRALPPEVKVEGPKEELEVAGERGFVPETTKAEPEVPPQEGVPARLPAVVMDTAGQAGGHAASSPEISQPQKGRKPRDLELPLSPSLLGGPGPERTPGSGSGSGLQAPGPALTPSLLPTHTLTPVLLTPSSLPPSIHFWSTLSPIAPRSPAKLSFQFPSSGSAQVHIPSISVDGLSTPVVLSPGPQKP
How it was run: as §1

GABPA = biological target: T3, GABPA (Homo sapiens, UniProt Q06546 1-454); details: protein: recombinant; tags: N-terminal GST; dsDNA, one strand shown
T3 sequence: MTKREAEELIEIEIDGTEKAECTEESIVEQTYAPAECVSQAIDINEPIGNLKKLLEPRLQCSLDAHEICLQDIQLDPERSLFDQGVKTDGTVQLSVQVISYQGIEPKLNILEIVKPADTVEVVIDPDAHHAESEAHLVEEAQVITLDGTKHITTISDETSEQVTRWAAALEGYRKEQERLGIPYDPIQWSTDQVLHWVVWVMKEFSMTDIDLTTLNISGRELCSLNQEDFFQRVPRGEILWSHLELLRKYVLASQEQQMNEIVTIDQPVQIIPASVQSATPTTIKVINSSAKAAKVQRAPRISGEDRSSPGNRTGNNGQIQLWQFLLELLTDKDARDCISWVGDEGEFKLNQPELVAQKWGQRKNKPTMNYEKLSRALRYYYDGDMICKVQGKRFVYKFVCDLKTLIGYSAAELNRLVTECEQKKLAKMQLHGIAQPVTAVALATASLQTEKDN
How it was run: as §1

ERG = biological target: T4, ERG (Homo sapiens, UniProt P11308 1-479); details: protein: recombinant; tags: N-terminal GST; dsDNA, one strand shown
T4 sequence: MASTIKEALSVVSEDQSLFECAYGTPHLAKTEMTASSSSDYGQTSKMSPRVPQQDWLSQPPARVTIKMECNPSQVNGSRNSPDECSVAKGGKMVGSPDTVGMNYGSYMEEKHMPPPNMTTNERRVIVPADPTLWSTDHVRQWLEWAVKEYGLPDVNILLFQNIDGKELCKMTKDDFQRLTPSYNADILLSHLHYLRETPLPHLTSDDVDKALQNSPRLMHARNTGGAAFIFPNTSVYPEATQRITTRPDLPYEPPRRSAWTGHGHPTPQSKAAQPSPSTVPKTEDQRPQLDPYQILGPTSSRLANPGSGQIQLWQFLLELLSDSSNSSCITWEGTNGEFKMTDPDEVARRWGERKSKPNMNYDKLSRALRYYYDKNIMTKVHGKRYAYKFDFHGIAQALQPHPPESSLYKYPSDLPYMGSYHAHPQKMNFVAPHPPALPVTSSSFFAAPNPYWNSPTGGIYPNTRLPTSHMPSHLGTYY
How it was run: as §1

ELF1 = ELF1 (Homo sapiens, UniProt P32519 1-619); details: protein: recombinant; tags: N-terminal GST; dsDNA, one strand shown
Sequence of ELF1 (P32519 whole entry): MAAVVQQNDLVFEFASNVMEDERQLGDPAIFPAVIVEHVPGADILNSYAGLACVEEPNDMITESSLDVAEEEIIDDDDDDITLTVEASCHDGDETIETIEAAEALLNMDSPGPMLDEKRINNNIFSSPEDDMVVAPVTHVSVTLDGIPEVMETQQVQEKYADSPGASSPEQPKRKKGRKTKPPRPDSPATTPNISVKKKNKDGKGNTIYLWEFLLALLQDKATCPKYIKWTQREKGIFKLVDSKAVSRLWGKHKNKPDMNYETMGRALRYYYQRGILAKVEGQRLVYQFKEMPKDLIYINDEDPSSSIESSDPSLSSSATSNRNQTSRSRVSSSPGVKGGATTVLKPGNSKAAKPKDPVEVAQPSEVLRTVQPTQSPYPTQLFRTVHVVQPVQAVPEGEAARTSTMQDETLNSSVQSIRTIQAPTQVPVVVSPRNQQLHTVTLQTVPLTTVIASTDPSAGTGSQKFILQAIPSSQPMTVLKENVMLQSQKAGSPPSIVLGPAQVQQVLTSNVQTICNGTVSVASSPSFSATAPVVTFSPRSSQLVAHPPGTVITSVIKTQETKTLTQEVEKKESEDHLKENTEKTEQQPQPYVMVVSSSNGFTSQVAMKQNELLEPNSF
How it was run: as §1

EHF = biological target: T5, EHF (Homo sapiens, UniProt Q9NZC4 1-300); details: protein: recombinant; tags: N-terminal GST; dsDNA, one strand shown
T5 sequence: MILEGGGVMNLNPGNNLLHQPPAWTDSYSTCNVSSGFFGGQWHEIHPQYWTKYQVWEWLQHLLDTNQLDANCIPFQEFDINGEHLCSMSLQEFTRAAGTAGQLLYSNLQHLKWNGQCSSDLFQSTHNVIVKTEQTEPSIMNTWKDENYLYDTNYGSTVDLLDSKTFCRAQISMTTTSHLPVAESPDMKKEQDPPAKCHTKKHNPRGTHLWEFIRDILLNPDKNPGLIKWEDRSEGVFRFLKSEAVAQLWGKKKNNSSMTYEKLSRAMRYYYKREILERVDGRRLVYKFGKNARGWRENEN
How it was run: as §1

SPI1 = SPI1 (Homo sapiens, UniProt P17947 1-270); details: protein: recombinant; tags: N-terminal GST; dsDNA, one strand shown
How it was run: as §1

SPIB = SPIB (Homo sapiens, UniProt Q01892 1-262); details: protein: recombinant; tags: N-terminal GST; dsDNA, one strand shown
Sequence of SPIB (Q01892 whole entry): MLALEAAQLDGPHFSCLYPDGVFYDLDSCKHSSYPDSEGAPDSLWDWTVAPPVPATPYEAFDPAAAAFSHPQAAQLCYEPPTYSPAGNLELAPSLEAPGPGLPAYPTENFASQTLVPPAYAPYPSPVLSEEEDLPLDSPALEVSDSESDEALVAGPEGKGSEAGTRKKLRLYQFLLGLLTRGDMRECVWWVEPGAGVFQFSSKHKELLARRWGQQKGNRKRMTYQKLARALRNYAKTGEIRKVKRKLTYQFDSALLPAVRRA
How it was run: as §1

ELK3 = biological target: T6, ELK3 (Homo sapiens, UniProt P41970 1-407); details: protein: recombinant; tags: N-terminal GST; dsDNA, one strand shown
T6 sequence: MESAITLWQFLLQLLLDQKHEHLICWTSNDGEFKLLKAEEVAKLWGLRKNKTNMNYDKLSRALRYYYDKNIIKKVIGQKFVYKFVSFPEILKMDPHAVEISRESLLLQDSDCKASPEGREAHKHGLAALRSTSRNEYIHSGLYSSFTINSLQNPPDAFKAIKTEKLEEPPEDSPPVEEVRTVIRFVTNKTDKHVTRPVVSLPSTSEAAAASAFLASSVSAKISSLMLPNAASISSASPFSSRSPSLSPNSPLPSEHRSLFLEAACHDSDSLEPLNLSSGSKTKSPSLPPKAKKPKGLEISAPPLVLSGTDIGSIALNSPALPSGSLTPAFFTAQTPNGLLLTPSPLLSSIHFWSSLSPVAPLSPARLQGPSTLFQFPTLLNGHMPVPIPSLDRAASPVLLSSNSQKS
How it was run: as §1

FEV = biological target: T7, FEV (Homo sapiens, UniProt Q99581 1-238); details: protein: recombinant; tags: N-terminal GST; dsDNA, one strand shown
T7 sequence: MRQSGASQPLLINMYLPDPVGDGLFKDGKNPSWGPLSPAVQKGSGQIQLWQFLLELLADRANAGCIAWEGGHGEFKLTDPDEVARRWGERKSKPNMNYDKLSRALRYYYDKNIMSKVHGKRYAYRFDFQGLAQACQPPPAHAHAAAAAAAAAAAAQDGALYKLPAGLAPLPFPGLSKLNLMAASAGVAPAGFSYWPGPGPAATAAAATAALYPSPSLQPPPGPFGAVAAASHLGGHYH
How it was run: as §1

ETV5 = ETV5 (Homo sapiens, UniProt P41161 1-510); details: protein: recombinant; tags: N-terminal GST; dsDNA, one strand shown
Sequence of ETV5 (P41161 whole entry): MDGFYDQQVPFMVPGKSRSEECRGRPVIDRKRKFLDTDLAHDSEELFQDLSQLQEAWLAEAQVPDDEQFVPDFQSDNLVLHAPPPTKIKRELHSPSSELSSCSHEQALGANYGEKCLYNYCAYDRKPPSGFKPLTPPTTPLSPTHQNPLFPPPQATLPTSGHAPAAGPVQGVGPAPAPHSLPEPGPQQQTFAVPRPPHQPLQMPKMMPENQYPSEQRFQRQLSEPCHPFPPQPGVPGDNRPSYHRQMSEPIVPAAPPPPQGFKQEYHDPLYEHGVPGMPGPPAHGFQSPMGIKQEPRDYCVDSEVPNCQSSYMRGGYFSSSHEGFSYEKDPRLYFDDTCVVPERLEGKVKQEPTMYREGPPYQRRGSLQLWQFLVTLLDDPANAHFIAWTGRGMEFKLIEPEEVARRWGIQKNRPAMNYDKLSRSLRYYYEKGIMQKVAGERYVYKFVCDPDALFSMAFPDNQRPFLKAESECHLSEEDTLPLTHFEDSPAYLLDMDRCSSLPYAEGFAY
How it was run: as §1

HSF1 = HSF1 (Homo sapiens, UniProt Q00613 1-529); details: protein: recombinant; tags: N-terminal GST; chain copies: 3; dsDNA, one strand shown
Sequence of HSF1 (Q00613 whole entry): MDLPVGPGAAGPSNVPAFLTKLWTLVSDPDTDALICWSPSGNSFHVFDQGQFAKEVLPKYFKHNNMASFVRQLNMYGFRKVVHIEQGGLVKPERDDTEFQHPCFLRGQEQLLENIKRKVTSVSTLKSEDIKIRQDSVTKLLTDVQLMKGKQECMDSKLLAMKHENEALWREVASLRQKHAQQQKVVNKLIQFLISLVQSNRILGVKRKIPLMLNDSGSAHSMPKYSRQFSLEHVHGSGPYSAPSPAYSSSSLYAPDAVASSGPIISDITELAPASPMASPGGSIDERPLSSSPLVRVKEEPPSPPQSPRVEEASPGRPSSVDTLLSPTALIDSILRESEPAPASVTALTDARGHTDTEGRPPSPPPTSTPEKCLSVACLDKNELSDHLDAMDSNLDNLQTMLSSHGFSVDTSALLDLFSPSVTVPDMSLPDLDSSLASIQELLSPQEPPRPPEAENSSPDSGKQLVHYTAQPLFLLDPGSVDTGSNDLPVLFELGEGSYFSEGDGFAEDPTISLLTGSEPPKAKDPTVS
How it was run: as §1

SPIC = biological target: T8, SPIC (Homo sapiens, UniProt Q8N5J4 1-248); details: protein: recombinant; tags: N-terminal GST; dsDNA, one strand shown
T8 sequence: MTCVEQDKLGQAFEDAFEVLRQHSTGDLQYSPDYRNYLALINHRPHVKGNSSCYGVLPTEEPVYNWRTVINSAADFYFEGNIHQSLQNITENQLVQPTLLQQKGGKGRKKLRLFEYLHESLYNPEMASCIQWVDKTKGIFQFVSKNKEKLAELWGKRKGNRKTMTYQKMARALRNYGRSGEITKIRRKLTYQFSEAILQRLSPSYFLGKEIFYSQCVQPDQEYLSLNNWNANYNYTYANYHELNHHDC
How it was run: as §1

ELF4 = ELF4 (Homo sapiens, UniProt Q99607 1-663); details: protein: recombinant; tags: N-terminal GST; dsDNA, one strand shown
Sequence of ELF4 (Q99607 whole entry): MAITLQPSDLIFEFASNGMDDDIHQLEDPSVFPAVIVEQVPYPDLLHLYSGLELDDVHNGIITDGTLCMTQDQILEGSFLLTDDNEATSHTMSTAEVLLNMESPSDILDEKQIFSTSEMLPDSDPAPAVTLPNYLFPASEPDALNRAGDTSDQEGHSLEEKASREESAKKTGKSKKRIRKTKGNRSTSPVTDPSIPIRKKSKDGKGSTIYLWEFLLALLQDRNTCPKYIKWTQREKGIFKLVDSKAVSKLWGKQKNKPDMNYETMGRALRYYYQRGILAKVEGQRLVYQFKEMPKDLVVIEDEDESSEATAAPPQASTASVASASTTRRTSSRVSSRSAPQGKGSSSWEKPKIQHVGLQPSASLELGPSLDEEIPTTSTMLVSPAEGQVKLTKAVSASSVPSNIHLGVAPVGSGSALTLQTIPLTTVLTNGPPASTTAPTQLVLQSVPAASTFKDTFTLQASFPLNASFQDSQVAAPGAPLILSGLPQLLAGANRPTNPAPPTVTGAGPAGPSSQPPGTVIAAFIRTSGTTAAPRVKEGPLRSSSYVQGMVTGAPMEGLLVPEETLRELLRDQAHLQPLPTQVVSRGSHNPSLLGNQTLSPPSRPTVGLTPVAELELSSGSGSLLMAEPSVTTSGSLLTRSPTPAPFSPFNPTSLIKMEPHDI
How it was run: as §1

ELK4 = biological target: T9, ELK4 (Homo sapiens, UniProt P28324-2 1-405); details: protein: recombinant; tags: N-terminal GST; dsDNA, one strand shown
T9 sequence: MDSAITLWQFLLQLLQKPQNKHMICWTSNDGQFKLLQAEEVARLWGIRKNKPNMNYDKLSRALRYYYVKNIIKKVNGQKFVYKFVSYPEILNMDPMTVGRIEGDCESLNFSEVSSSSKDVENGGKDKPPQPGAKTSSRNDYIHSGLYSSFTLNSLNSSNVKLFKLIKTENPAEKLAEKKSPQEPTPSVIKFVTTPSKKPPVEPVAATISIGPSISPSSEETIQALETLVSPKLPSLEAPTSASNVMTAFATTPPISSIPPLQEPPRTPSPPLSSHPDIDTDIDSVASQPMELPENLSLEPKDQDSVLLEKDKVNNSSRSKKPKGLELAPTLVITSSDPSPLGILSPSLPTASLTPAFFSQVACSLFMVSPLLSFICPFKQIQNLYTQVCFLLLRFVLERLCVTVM
How it was run: as §1

ETV2 = biological target: T10, ETV2 (Homo sapiens, UniProt O00321 1-342); details: protein: recombinant; tags: N-terminal GST; dsDNA, one strand shown
T10 sequence: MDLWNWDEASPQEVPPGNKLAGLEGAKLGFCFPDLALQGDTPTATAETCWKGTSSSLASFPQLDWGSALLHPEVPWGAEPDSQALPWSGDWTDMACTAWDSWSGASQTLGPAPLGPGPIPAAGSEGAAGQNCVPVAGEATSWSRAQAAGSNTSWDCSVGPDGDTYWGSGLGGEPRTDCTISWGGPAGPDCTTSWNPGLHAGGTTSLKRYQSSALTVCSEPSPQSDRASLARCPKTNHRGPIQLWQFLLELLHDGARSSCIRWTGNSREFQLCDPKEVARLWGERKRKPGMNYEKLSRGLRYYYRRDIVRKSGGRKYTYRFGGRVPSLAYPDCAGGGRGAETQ
How it was run: as §1

ELF3 = biological target: T11, ELF3 (Homo sapiens, UniProt P78545 1-371); details: protein: recombinant; tags: N-terminal GST; dsDNA, one strand shown
T11 sequence: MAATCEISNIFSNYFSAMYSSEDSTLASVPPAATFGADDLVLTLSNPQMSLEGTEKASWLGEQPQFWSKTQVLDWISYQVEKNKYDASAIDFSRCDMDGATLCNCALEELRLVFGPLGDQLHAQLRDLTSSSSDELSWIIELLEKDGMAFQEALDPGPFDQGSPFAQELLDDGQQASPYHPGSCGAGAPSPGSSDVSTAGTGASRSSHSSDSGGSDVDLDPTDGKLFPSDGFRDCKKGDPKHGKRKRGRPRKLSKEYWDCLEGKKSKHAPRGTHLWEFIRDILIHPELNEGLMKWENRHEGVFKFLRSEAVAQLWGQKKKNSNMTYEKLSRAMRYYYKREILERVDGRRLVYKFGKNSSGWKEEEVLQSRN
How it was run: as §1

CRX = CRX (Homo sapiens, UniProt O43186 1-299); details: protein: recombinant; tags: N-terminal GST; dsDNA, one strand shown
Sequence of CRX (O43186 whole entry): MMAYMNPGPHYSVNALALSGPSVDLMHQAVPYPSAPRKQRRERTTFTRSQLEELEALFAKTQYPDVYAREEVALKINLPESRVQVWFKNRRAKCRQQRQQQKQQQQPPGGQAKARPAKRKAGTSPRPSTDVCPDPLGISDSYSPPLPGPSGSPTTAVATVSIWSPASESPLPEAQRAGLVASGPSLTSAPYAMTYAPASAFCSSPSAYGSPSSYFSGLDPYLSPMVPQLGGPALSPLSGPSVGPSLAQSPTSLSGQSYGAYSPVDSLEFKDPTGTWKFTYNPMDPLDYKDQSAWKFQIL
How it was run: as §1

ETV1 = ETV1 (Homo sapiens, UniProt P50549 1-477); details: protein: recombinant; tags: N-terminal GST; dsDNA, one strand shown
Sequence of ETV1 (P50549 whole entry): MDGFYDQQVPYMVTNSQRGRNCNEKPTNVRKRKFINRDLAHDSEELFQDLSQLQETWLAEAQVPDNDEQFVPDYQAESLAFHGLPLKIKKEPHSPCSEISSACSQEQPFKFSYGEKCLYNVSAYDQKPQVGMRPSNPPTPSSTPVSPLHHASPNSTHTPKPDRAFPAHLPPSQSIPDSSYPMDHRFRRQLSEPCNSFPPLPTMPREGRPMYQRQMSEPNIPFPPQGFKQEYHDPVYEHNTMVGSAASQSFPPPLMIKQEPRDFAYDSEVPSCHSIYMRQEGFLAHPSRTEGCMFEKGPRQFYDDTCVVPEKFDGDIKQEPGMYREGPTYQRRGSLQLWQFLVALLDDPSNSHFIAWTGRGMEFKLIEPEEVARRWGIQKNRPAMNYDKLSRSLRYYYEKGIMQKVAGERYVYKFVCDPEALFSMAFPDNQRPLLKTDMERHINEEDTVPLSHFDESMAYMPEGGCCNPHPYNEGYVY
How it was run: as §1

In the case of GGGCCT, the binding signal (FLI1) is reported as 1.26 fold enrichment (6-mer frequency, TF over GST control), the binding signal (ELK1) is reported as 1.29 fold enrichment (6-mer frequency, TF over GST control) and the binding signal (GABPA) is reported as 1.3 fold enrichment (6-mer frequency, TF over GST control). The binding signal (ERG) was 1.16 fold enrichment (6-mer frequency, TF over GST control), the binding signal (ELF1) was 1.27 fold enrichment (6-mer frequency, TF over GST control) and the binding signal (EHF) was 1.27 fold enrichment (6-mer frequency, TF over GST control). For the same sequence, the binding signal (SPI1) was 1.15 fold enrichment (6-mer frequency, TF over GST control), the binding signal (SPIB) was 1.23 fold enrichment (6-mer frequency, TF over GST control) and the binding signal (ELK3) was 1.32 fold enrichment (6-mer frequency, TF over GST control). For the same sequence, the binding signal (FEV) was 1.11 fold enrichment (6-mer frequency, TF over GST control), the binding signal (ETV5) was 1.27 fold enrichment (6-mer frequency, TF over GST control) and the binding signal (HSF1) was 1.1 fold enrichment (6-mer frequency, TF over GST control). For the same sequence, the binding signal (SPIC) was 1.13 fold enrichment (6-mer frequency, TF over GST control), the binding signal (ELF4) was 1.24 fold enrichment (6-mer frequency, TF over GST control) and the binding signal (ELK4) was 1.3 fold enrichment (6-mer frequency, TF over GST control). For the same sequence, the binding signal (ETV2) was 1.05 fold enrichment (6-mer frequency, TF over GST control), the binding signal (ELF3) was 1.19 fold enrichment (6-mer frequency, TF over GST control) and the binding signal (CRX) was 1.07 fold enrichment (6-mer frequency, TF over GST control). The binding signal (ETV1) was 1.31 fold enrichment (6-mer frequency, TF over GST control).
